From PubChem BioAssay AID1159580 (chemical genetic matrix, 2015)
Where “and” joins values, the source holds several entries; their conditions need not be identical. Identical values can stand only once. Hit rate of the full screen: of about 5,500 compounds, about 2,000 (36%) were called active. Roughly 18% stayed inconclusive and do not appear here. Cut-off read from the data, not from the text of the source: active = normalized growth mostly below about 0.91 (no sharp cut-off); inconclusive = no clear call, values can overlap the other calls; inactive = mostly above about 0.92. The list shows a part of the results.

Assay: chemical genetic growth profiling, strain panel (AID 1159580);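 note: tested at 20 µM; growth read once vehicle control cultures reached saturation at 30 °C; 1 = growth at the plate median or of vehicle wells; lower values mean less growth of the strain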
Conditions: S. cerevisiae deletion strains, growth OD

Measured: normalized growth

CC(=O)N[C@@H](Cc1c[nH]c2ccccc12)C(N)=O
inactive: locus YAL013W, strain DEP1, hits give low values 1.09 | locus YAL021C, strain ccr4, hits give low values 1 | locus YAL026C, strain drs2, hits give low values 1 | locus YAL030W, strain snc1, hits give low values 1.02 | locus YBL061C, strain skt5, hits give low values 1.02 | locus YBR009C, strain hhf1, hits give low values 1.01 | locus YBR021W, strain FUR4, hits give low values 1.02 | locus YBR023C, strain chs3, hits give low values 1.02 | locus YBR171W, strain sec66, hits give low values 1.01 | locus YBR229C, strain ROT2, hits give low values 0.965 | locus YBR231C, strain swc5, hits give low values 1.02 | locus YBR279W, strain paf1, hits give low values 1.01 | locus YCL011C, strain gbp2, hits give low values 1.02 | locus YCL016C, strain dcc1, hits give low values 1.01 | locus YCL029C, strain bik1, hits give low values 0.999 | locus YCL061C, strain MRC1, hits give low values 1.02 | locus YCL069W, strain vba3, hits give low values 1.02 | locus YCR088W, strain abp1, hits give low values 1.03 | locus YDL005C, strain med2, hits give low values 1.04 | locus YDL035C, strain GPR1, hits give low values 0.985 | locus YDL040C, strain nat1, hits give low values 1.02 | locus YDL074C, strain BRE1, hits give low values 0.948 | locus YDL101C, strain DUN1, hits give low values 0.977 | locus YDL134C, strain PPH21, hits give low values 0.985 | locus YDL185W, strain tfp1, hits give low values 0.972 | locus YDL192W, strain arf1, hits give low values 0.99 | locus YDR001C, strain nth1, hits give low values 1.01 | locus YDR069C, strain doa4, hits give low values 1.03 | locus YDR101C, strain arx1, hits give low values 0.997 | locus YDR137W, strain rgp1, hits give low values 1.01 | locus YDR150W, strain NUM1, hits give low values 0.972 | locus YDR159W, strain sac3, hits give low values 1.03 | locus YDR162C, strain NBP2, hits give low values 0.945 | locus YDR195W, strain ref2 1.05 | locus YDR297W, strain sur2, hits give low values 1.03 | locus YDR318W, strain mcm21, hits give low values 1 | locus YDR334W, strain swr1, hits give low values 1.01 | locus YDR335W, strain msn5, hits give low values 1 | locus YDR388W, hits give low values 1 | locus YDR392W, strain spt3, hits give low values 0.953 | locus YDR502C, strain sam2, hits give low values 0.996 | locus YEL003W, strain gim4, hits give low values 1.01 | locus YEL037C, strain rad23, hits give low values 1.02 | locus YEL061C, strain CIN8 (second series), hits give low values 1.02 | locus YEL061C, strain CIN8, hits give low values 0.99 | locus YER015W, strain faa2, hits give low values 1.02 | locus YER016W, strain bim1, hits give low values 1.01 | locus YER110C, hits give low values 1 | locus YER111C, strain swi4, hits give low values 1.01 | locus YER155C, strain BEM2 (second series), hits give low values 1.06 | locus YER155C, strain BEM2, hits give low values 1.01 | locus YER167W, strain BCK2, hits give low values 1.01 | locus YFR010W, strain ubp6, hits give low values 1.02 | locus YGL078C, strain dbp3, hits give low values 0.994 | locus YGL086W, strain mad1, hits give low values 1 | locus YGL167C, strain pmr1, hits give low values 1.01 | locus YGL173C, strain kem1, hits give low values 1.02 | locus YGL227W, strain vid30, hits give low values 1.03 | locus YGL240W, strain doc1, hits give low values 1.05 | locus YGL248W, strain PDE1, hits give low values 0.986 | locus YGL253W, strain hxk2, hits give low values 1.01 | locus YGR078C, strain PAC10, hits give low values 0.97 | locus YGR135W, strain pre9, hits give low values 0.983 | locus YGR229C, strain SMI1, hits give low values 0.973 | locus YGR252W, strain gcn5, hits give low values 1.02 | locus YHR013C, strain ard1, hits give low values 1.03 | locus YHR027C, strain rpn1, hits give low values 1.01 | locus YHR030C, strain SLT2, hits give low values 1 | locus YHR079C, strain IRE1 (second series), hits give low values 1.01 | locus YHR079C, strain IRE1, hits give low values 0.99 | locus YHR094C, strain hxt1, hits give low values 0.995 | locus YHR129C, strain ARP1, hits give low values 0.994 | locus YHR142W, strain chs7, hits give low values 1 | locus YHR200W, strain rpn10, hits give low values 1.01 | locus YIL066C, strain RNR3, hits give low values 0.973 | locus YIL073C, strain SPO22, hits give low values 1.06 | locus YIL125W, strain kgd1, hits give low values 0.989 | locus YIR030C, strain dcg1, hits give low values 1 | locus YJL092W, strain hpr5, hits give low values 1.02 | locus YJL095W, strain BCK1 (second series), hits give low values 1.02 | locus YJL095W, strain BCK1, hits give low values 0.994 and 1.02 | locus YJL115W, strain asf1, hits give low values 1.04 | locus YJL129C, strain trk1, hits give low values 1.08 | locus YJL134W, strain LCB3, hits give low values 0.997 | locus YJL154C, strain vps35, hits give low values 1.02 | locus YJL164C, strain tpk1, hits give low values 1.02 | locus YJL166W, strain qcr8, hits give low values 1.04 | locus YJL168C, strain set2, hits give low values 0.994 | locus YJL187C, strain SWE1 (second series), hits give low values 0.972 | locus YJR043C, strain POL32, hits give low values 1.05 | locus YJR066W, strain TOR1, hits give low values 0.923
